Source: PubChem BioAssay

experiment: reversal of MRP1-mediated doxorubicin resistance, pilot screen, H69AR cells, doxorubicin co-treatment (AID 601); conditions: H69AR cells, CellTiter-Glo, 72 h; compound alone cytotoxicity; at 10 µM

SMILES | viability [%]
Cn1c(=O)[nH]c(=O)c2c1nc(N1CCNCC1)n2CCOc1ccccc1 | 82
CCOC(=O)c1cc2n(n1)C(C(F)(F)C(F)(F)F)CC(C)N2 (stereo not given) | 97.3
Cc1ccccc1-n1c(=O)c2ccccc2n2nnnc12 | 93
Cc1cccc(N2C(=O)CC(N3CCN(C(=O)c4ccccc4)CC3)C2=O)c1 (stereo not given) | 96.3
CC(C)Cn1c(=O)c(C2=NS(=O)(=O)c3ccccc3N2)c(O)c2ccccc21 | 98.1
c1ccc(CNc2ncnc3ccccc23)cc1 | 83.8
O=S1(=O)N=C(Nc2nc3c(s2)CCCC3)c2ccccc21 | 78.9
CCCn1c2ccccc2c2nnc(SCC(=O)Nc3ncccn3)nc21 | 87.6
COc1cc(OC)cc(C(=O)N2c3ccc(F)cc3CCC2C)c1 (stereo not given) | 97.5
CCOC(=O)C(CCc1nnc(N)s1)C(=O)OCC | 108
CCOC(=O)N1CCN(c2c(NCCCOC(C)C)c(=O)c2=O)CC1 | 97.5
CN(C)S(=O)(=O)Nc1ccc(Br)cc1F | 102
CC(=O)Nc1c(C(=O)C2CC2)oc2ccccc12 | 90.2
O=C(COC(=O)c1cc(-c2ccco2)nc2ccccc12)NCc1ccc2c(c1)OCO2 | 96.8
CCC(=O)c1ccc(OCCN2CCOCC2)cc1 | 109
Cc1cc(=O)oc2cc(OCC(=O)OCc3nnc(-c4ccccc4)o3)ccc12 | 94.9
Nn1c(SCC(=O)NC2CCCCC2)nnc1C1CC1 | 103
CCN(C(=O)Cc1c(C(=O)O)[nH]c2ccccc12)c1cc(OC)ccc1OC | 92.7
O=C(NCc1ccco1)c1cnc2n(c1=O)CCS2 | 89.5
O=C1CN(C(=O)COC(=O)c2ccccc2NC(=O)c2ccco2)c2ccccc2N1 | 83.6
